Measurements: PubChem BioAssay AID2158 (National Center for Advancing Translational Sciences (NCATS), 2009)
“And” between values parts separate entries of the source, which are not always exact repeats. Equal values may be shown once. Records with an inconclusive call do not appear. Some structures have more than one record in an assay (separate samples or runs), and their calls can disagree. Values without a mark were called inactive. The source made the active and inactive calls. The call rests on the fitted dose curve; in most records, active means well fitted inhibition curve with a large enough effect; inconclusive means small, poorly fitted or top-dose-only effect; inactive means no such curve, though single readings can be large or run the other way.

Target: Cruzipain (Trypanosoma cruzi) (UniProt P25779)
Assay: Confirmation qHTS Assay for Inhibitors of Cruzain; further: nearly all actives have a fitted effect of over 40% in size;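 on activity change, negative = inhibition: plate controls were uninhibited enzyme control for no effect and buffer wells lacking enzyme for full effect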
Conditions: purified cruzain, Z-FR-AMC fluorescence, 0.01% Triton
Method in brief: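 Reaction progress from the 60 s rise in AMC fluorescence (ex 360, em 450 nm) after adding 2 uM Z-FR-AMC. Before this, 1.5 nM cruzain sat 15 min at room temperature with compound in pH 5.5 acetate buffer with 5 mM DTT and 0.01% Triton X-100.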
Potency means the concentration at half of the fitted maximal effect.

Cruzipain (Trypanosoma cruzi), sequence (P25779 123-467 limits assumed): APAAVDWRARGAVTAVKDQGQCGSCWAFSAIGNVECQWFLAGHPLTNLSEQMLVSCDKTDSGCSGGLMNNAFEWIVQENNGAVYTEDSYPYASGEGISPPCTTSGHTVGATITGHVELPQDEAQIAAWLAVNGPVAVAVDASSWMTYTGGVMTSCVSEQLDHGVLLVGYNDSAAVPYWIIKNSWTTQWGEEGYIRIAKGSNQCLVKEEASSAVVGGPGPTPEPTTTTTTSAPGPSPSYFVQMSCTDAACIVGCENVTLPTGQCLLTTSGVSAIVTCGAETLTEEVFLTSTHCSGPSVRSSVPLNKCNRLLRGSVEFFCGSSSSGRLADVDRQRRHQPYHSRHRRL

Structure (SMILES) | Potency | activity change, negative = inhibition
CC(C)Nc1nc(C#N)nc(Nc2ccccc2)n1 | 0.891 µM (active) | –
N#Cc1nc(N2CCCC2)nc(N(c2ccccc2)c2ccccc2)n1 | 1 µM (active) | –
Cc1ccccc1OCCCn1c(CCNC(=O)C2CCCCC2)nc2ccccc21 | 1 µM (active) | –
CCOC(=O)C(C(=O)OCC)N(C#N)c1nc(OC)nc(N(C)C)n1 | 15.8 µM (active) | –
O=C(CNC(=O)c1ccccc1)OC(C(=O)Nc1ccc2c(c1)OCO2)c1ccccc1 (configuration not stated) | 8.91 µM (active) | –
Cc1ccccc1OCC(=O)NCC(=O)OCC(=O)c1ccc(Br)cc1 | 35.5 µM (active) | –
O=C(Cn1cc(CNCc2ccccc2)nn1)Nc1cc(C(F)(F)F)ccc1Cl | – | 3.4%
O=C(Cc1ccccc1)NCC(=O)OCC(=O)c1ccc2ccccc2c1 | – | -9.73%
C/C(CC(=O)Nc1cc(Cl)ccc1Cl)=N\NC(N)=S | 1.12 µM (active) | –
O=C(Cn1cc(CNC(=O)c2ccccc2)nn1)Nc1cc(C(F)(F)F)ccc1Cl | – | 2.48%
COc1ccc(C(=O)COC(=O)CNC(=O)C2CCCCC2)c(OC)c1 | 14.1 µM (active) | –
CNc1oc(Cc2ccccc2)nc1S(=O)(=O)c1ccc(Cl)cc1 | 25.1 µM (active) | –
O=C(CNC(=O)c1ccccc1)OC(C(=O)Nc1cc(C(F)(F)F)ccc1Cl)c1ccccc1 (configuration not stated) | 5.01 µM (active) | -10.9% and -27.8%
O=C(NCc1ccc2c(c1)OCO2)c1ccc2c(c1)N(Cc1cccc(Cl)c1)C(=O)c1ccccc1S2 | – | 3.57%
CCc1ccc2[nH]c(=O)c(CN(Cc3cccs3)Cc3nnnn3Cc3ccccc3)cc2c1 | – | -18.5%
CC(C)(C)OC(=O)NCc1nnc(-c2cc3ccccc3[nH]2)o1 | – | 0.21%
Cc1ccc2[nH]c(=O)c(CN(CCCO)Cc3nnnn3Cc3ccccc3)cc2c1 | – | -13%
O=C(CNC(=O)C1CCCCC1)OCC(=O)c1ccc2c(c1)CCC2 | 6.31 µM (active) | –

Structure (SMILES) | Potency | activity change, negative = inhibition
CN(C)c1nc(C#N)nc(N2CCOCC2)n1 | 10 µM (active) and 8.91 µM (active) | –
CCC(C)NC(=O)c1ccc2nc(-c3ccco3)c(-c3ccco3)nc2c1 (configuration not stated) | 7.08 µM (active) | –
Cc1ccc(OCCCn2c(CCNC(=O)C3CCCCC3)nc3ccccc32)cc1 | 0.794 µM (active) | –
Cc1ccc(Nc2nc(C#N)nc(NC3CCCC3)n2)cc1 | 0.447 µM (active) | –
CC(C)(C)Nc1nc(C#N)nc(Nc2ccccc2)n1 | 2.24 µM (active) | –
COc1ccc(-c2cnnn2-c2ccc(NC(=O)/C=C/c3ccc(OC)c(OC)c3)cc2)cc1 | 15.8 µM (active) | –
Cc1cccc(C(=O)NCC(=O)OCC(=O)c2ccc3ccccc3c2)c1 | 12.6 µM (active) | –
C=CC(C)(C)c1[nH]c2ccccc2c1C1=C(O)C(=O)C(c2c[nH]c3c(CC=C(C)C)cccc23)=C(O)C1=O | 25.1 µM (active) | –
CCc1ccc2[nH]c(=O)c(CN(Cc3ccccc3)Cc3nnnn3Cc3ccccc3)cc2c1 | – | -20%
Cc1cccc(Nc2nc(C#N)nc(NC3CCCC3)n2)c1 | 0.126 µM (active) | –
c1ccc(CNCc2nnc(-c3cc4ccccc4[nH]3)s2)cc1 | – | -7.37%
Cc1ccccc1OCC(=O)NCC(=O)OC(c1ccccc1)c1ccccc1 | – | -14.6%
Cc1ccc(OCCCn2c(CCCNC(=O)C3CCCCC3)nc3ccccc32)cc1 | – | -20.3%
O=C(CNC(=O)c1ccccc1)N[C@H](C(=O)Nc1cc(C(F)(F)F)ccc1Cl)c1ccccc1 | – | -13.5%
O=C(NCCc1nc2ccccc2n1CCOc1ccc2ccccc2c1)C1CCCCC1 | 3.55 µM (active) | –
O=C(Nc1ccc(N2CCCC2)cc1)c1ccc(Br)o1 | – | -25%
O=C(CNC(=O)c1ccccc1)OCC(=O)c1ccc2ccccc2c1 | 15.8 µM (active) | –
Cc1cc(NC(=O)Cc2cccs2)no1 | – | -19.2%
